Compound activity from PubChem.
Sampled rows, rich in hits. Any-hit rate of the full collection: about 5.9%.
TrxR1 inh: blocks rat thioredoxin reductase 1 | O89049 | recombinant rTrxR1, NADPH fluorescence consumption, selenite substrate | Potency, µM (top dose mostly 114 µM), most hits filed as inhibitors | actives 1% (n = 390,000) | AID 588453; note: nearly all actives have a fitted effect of over 65% in size
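Rat TrxR1 (90 nM in the dispensed reagent) was pre-reduced with 400 uM NADPH for 5 min at room temperature, then incubated with compound for 15 min. After 400 uM selenite was added, NADPH fluorescence (Ex 340/Em 450 nm) was followed for 8 min.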
TrxR1 substrate: substrates of rat thioredoxin reductase 1; O89049; purified TrxR1 substrate turnover, NADPH consumption readout; Potency, µM (doses to about 114 µM); actives 0.01% (n = 390,000); note: nearly all actives have a fitted effect of over 50% in size
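Rat TrxR1, dispensed at 90 nM, was prereduced with 400 uM NADPH (final) for 5 min at ~22 deg C, then incubated with compound 15 min before 400 uM selenite. A first-read NADPH fluorescence drop versus no-compound background flagged substrates.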
VP16 counter: Gal4-VP16 reporter inhibition counter-screen. Drosophila S2 Gal4-VP16 UAS-luciferase, luminescence, 20 h. Potency, µM (series often up to 53.6 µM), actives largely listed as inhibitors. AID 2546. actives 3.5% (n = 310,000);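 note: Gal4-VP16 expression switched on by copper sulfate through the metallothionein promoter; nearly all actives have a fitted effect of over 50% in size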
FBPA coupling cs: coupling enzyme interference in Giardia aldolase counter-screen; coupling enzyme system counterscreen, AmpLite Red fluorescence; activity change, negative = inhibition, % at 58.2 µM, hits read low; actives 0.67% (n = 290,000); AID 2472; in the data active = activity change below about -30%
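Fluorescence at 525 nm excitation and 598 nm emission measured inhibition of the coupled detection system without aldolase. Compounds (at 57.5 uM final) were preincubated 10 min at room temperature with coupling enzyme reagent before a 20 min substrate/AmpLite Red step.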
GALK inhibitor: blocks human galactokinase activity | P51570 | Potency, µM (doses to about 57.5 µM), hits mostly inhibitors | Purified GALK, Kinase-Glo residual ATP luminescence | actives 0.007% (n = 270,000)
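Human GALK (5 nM) with 35 uM ATP and 100 uM galactose in 20 mM HEPES pH 8.0, 5 mM MgCl2, 60 mM NaCl, 1 mM DTT, 0.01% BSA. After 1 h at room temperature, leftover ATP was read by Kinase-Glo Plus luminescence.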
RORg inh: ROR gamma (mouse) transcription inhibition | P51450 | Drosophila S2 Gal4-RORgamma UAS-luciferase reporter, 20 h | Potency, µM (series often up to 53.6 µM), hits mostly inhibitors | actives 5.4% (n = 310,000) | AID 2551; note: nearly all actives have a fitted effect of over 60% in size
Target sequence (P51450 whole entry, looked up, the tested form may be a part): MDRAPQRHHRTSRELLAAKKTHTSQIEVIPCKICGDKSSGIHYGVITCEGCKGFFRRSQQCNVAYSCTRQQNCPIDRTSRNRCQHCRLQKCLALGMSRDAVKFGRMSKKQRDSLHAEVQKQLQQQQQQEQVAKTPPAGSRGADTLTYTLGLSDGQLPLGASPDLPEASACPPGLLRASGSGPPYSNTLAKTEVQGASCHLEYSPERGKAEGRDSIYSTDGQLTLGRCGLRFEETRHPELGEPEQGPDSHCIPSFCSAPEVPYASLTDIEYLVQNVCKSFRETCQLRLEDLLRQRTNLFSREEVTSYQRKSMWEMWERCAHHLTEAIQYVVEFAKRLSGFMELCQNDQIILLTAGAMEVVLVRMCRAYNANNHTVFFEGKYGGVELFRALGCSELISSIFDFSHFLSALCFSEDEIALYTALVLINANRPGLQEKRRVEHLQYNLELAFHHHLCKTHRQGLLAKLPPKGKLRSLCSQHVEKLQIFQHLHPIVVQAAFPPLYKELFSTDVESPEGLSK
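Compounds are pin-transferred onto Drosophila Schneider cells expressing a copper-inducible Gal4–ROR gamma transactivation domain fusion. After 1 hr, copper sulfate is added to 700 uM final; luciferase is read 20 hr later.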
Each line names hits and unclear results; the compound was inactive in the other large screens. Unless noted, calls come from the whole dose curve; as a rule, active = well fitted curve in the direction sought with a large enough effect; inconclusive = small, poorly fitted or top-dose-only effect, or another doubt; inactive = no such curve, though single readings can be large; an effect the other way counts as inactive or inconclusive.

Cc1cccc(/C=N/n2c(-c3ccco3)n[nH]c2=S)c1	RORg inh inconclusive
COc1cc(C(=O)NCC(c2cccnc2)N2CCN(c3ccc(F)cc3)CC2)cc(OC)c1OC (stereo not drawn)	none
CCSc1cc(C2C(C#N)=C(N)OC(C)=C2C(=O)OC)c(C)o1 (stereo not drawn)	TrxR1 inh inconclusive, RORg inh 13µM
CCc1nc2ccccc2n1CCc1ccccc1	RORg inh 8.91µM
Clc1ccc2c(c1)C1OCCC1C(c1ccco1)N2 (stereo not drawn)	TrxR1 inh inconclusive
O=C(Nc1nc2cc3c(cc2s1)OCCO3)c1ccco1	VP16 counter 6.3µM, RORg inh 2.5µM (no result: FBPA coupling cs)
CC(C)(C)C(=O)Nc1ccc(C(=O)NNC(=O)c2ccccc2)cc1	none
CN(C(=O)Cn1ncc2c1-c1ccccc1OC2)c1ccc(Br)cc1	none (no result: VP16 counter, FBPA coupling cs, GALK inhibitor, RORg inh)
COc1ccc(/C=C2\Oc3cc(OCC(N)=O)ccc3C2=O)cc1OC	VP16 counter inconclusive
COc1ccc(CC(=O)Nc2cccc(SC)c2)cc1OC	none
COc1ccc(N2CCN(CCCNC(=O)c3cc4sccc4n3C)CC2)cc1	none
Cc1ccc(SCCNC(=O)C(CO)(CO)CO)cc1	none
COc1cc(NS(=O)(=O)c2ccc(NC(=S)NC(=O)c3ccco3)cc2)ncn1	none
Cc1cccc(C)c1NC(=O)c1nc(S(=O)(=O)Cc2ccccc2)ncc1Cl	TrxR1 inh 16µM, VP16 counter 5µM, RORg inh 10µM (no result: FBPA coupling cs)
Cc1nc(NC(=O)COC(=O)/C=C/c2ccco2)c(Cl)cc1Cl	TrxR1 inh 39.8µM (no result: VP16 counter, FBPA coupling cs, GALK inhibitor, RORg inh)
O=C1C(Nc2cccc(O)c2)=C(N2CCCCC2)C(=O)c2ccccc21	TrxR1 inh inconclusive, VP16 counter inconclusive, FBPA coupling cs -51
C/C(CC(=O)Nc1cccc2c1CCCC2)=N\NC=O	none
CCC(C)n1c(/C=C/c2ccccc2)nc2ccccc21 (stereo not drawn)	VP16 counter 12.6µM, RORg inh 10µM
COc1ccc(C(=O)NNC(=S)NC(=O)/C=C/c2cccs2)cc1	RORg inh inconclusive
Cc1ccc2nc(NCc3ccccc3)c(C=O)c(=O)n2c1	none
O=C(Nc1ccccc1N1CCCCC1)c1ncoc1-c1cccc(F)c1	none
Cn1c(CNC(=O)c2ccccc2)nnc1SCC(=O)N1CCN(c2ccccc2)CC1	RORg inh inconclusive
O=C(CN1C(=O)c2ccccc2S1(=O)=O)NCCSc1ccccc1	none
CN(C)CCn1c2ccccc2c2nc3ccc([N+](=O)[O-])cc3cc21	VP16 counter 11.2µM, RORg inh 7.94µM
NC(=O)Cc1ncc(C(F)(F)F)cc1Cl	none
Brc1ccc2nc(-c3c[nH]c4ccccc34)cn2c1	VP16 counter inconclusive, RORg inh 0.199µM
CSc1nc(SCCO)c2sc3nc(-c4ccco4)c4c(c3c2n1)CC(C)(C)OC4	TrxR1 inh 56.2µM
CC(=O)c1c(N2CCN(c3cccc(Cl)c3)CC2)nc(=S)n(-c2ccccc2)c1C	TrxR1 inh inconclusive, VP16 counter inconclusive, RORg inh 20µM
COc1ccc(Cl)cc1C(=O)Nc1ccc([N+](=O)[O-])cc1Cl	none (no result: VP16 counter, FBPA coupling cs, GALK inhibitor, RORg inh)
CC1(C)CC2(CC(c3ccccc3)Oc3cc(O)ccc32)NC(=S)N1 (stereo not drawn)	VP16 counter 8.9µM, RORg inh 8.9µM
CC(C)c1ccc(NC(=S)Nc2ccc(OC(F)(F)F)cc2)cc1	VP16 counter 11.2µM, RORg inh 8.91µM
Cc1ccc(C(=O)Nc2nnc(S(=O)(=O)N3CCOCC3)s2)cc1	none (no result: GALK inhibitor)
COc1ccc(Cl)cc1NC(=O)CN(C)C(=O)COc1ccccc1F	none
CCOC(=O)c1cnc2ccc(OCC)cc2c1N(C)Cc1ccccc1	VP16 counter inconclusive, RORg inh 14.1µM
CCN(CC)S(=O)(=O)c1cccc(C(=O)N/N=C/c2cccc(O)c2O)c1	FBPA coupling cs -52.4
C/C(=N\Nc1nc(N2CCCCCC2)nc(N2CCCCCC2)n1)c1ccccc1	RORg inh 3.16µM
CCCCn1c(SCC(=O)NCc2ccccc2)nc2ccc(N3CCOCC3)cc2c1=O	VP16 counter inconclusive, FBPA coupling cs -37, RORg inh inconclusive
CSCCC(NC(=O)c1ccccc1Cl)C(=O)N(C)Cc1cccs1 (stereo not drawn)	none
Cc1ccc(-c2csc(=S)[nH]2)cc1	TrxR1 inh inconclusive, VP16 counter inconclusive, RORg inh 7.1µM
CC(=O)N1CCN(c2ccccc2NC(=O)COc2cc(C)ccc2C(C)C)CC1	none
CCc1ccc(Oc2coc3cc(OCC(=O)Nc4cc(C)ccc4C)ccc3c2=O)cc1	VP16 counter 7.9µM, RORg inh 25µM
O=C(c1cc([N+](=O)[O-])cc([N+](=O)[O-])c1)N1CCCc2ccccc21	none
Cc1oc2c(c(=O)c1C)C(=O)CC(c1ccccc1)C2 (stereo not drawn)	none
COc1ccc(CC(=O)NNC2=Nc3cccc4cccc2c34)cc1	RORg inh 8.9µM
Cc1nnc(Sc2cc(NCCO)c([N+](=O)[O-])c3nonc23)s1	TrxR1 inh 0.316µM, VP16 counter inconclusive, RORg inh 3.16µM
Cc1cc(C)c2sc(NC(=O)C3CC3)nc2c1	RORg inh 6.3µM (no result: GALK inhibitor)
Cc1ccc(C)c(OCc2cc(C(=O)N3CCc4sccc4C3)no2)c1	VP16 counter inconclusive, RORg inh 2µM (no result: FBPA coupling cs)
COc1ccc(Br)cc1/C=N/NC(=O)c1ccco1	none
Cc1ccc(S(=O)(=O)Nc2ccc3c(c2)C(=O)NC3=O)cc1[N+](=O)[O-]	none (no result: FBPA coupling cs)
Cn1c(CNC(=O)c2ccco2)nnc1SCC(=O)c1ccc(Br)cc1	none
CCCCCCCC(=O)N/N=C/c1ccc([N+](=O)[O-])o1	TrxR1 inh inconclusive, VP16 counter inconclusive
Cc1cccc(NC(=O)c2cc3ccccc3o2)c1	VP16 counter 6.3µM
COC(=O)N/N=C/c1cn(CCOc2ccc(OC)cc2)c2ccccc12	none
CCNC(=S)N/N=C(\C)c1ccco1	VP16 counter 13µM, RORg inh 4µM
CCOc1ccc(N)c(SSc2cc(OCC)ccc2N)c1	VP16 counter 6.3µM, RORg inh 7.9µM (no result: GALK inhibitor)
C/C(CC(=O)Nc1ccccn1)=N\NC(=O)c1ccccc1	none (no result: TrxR1 inh, TrxR1 substrate)
O=C(NC(=S)Nc1ccccc1N1CCOCC1)c1ccc(-c2ccccc2F)o1	RORg inh 2.8µM
CCc1[nH]nc2c1C(c1ccc(Br)s1)C(C#N)=C(N)O2 (stereo not drawn)	TrxR1 inh inconclusive, VP16 counter inconclusive, RORg inh 11.2µM
CCOc1ccc2[nH]c(SCC(=O)OC)c([N+](=O)[O-])c2c1	none
